Assay results: the supplement of paper PMC8253809

Key:
Assay in all cases: growth inhibition (% activity, log2 RLU normalised to DMSO / staurosporine); higher = more growth inhibition
Conditions in all cases: 33 µM
DIPGX29 = tested on: DIPGX29 (H3.3 K27M diffuse intrinsic pontine glioma line)
Method in brief: (§1)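 Approved drugs, at a single final concentration of about 33 μM, were applied in triplicate to pHGG cell lines and H9-derived neural stem cells for 7 days at 37 °C, 5% CO2. The growth-inhibition value is the replicate median of log2-transformed CellTiter-Glo luminescence normalised per plate to % activity between solvent and positive control wells.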

DIPGX37 = tested on: DIPGX37 (H3.3 K27M diffuse intrinsic pontine glioma line)
Method in brief: as §1

DIPGX7 = tested on: DIPGX7 (H3.3 K27M diffuse intrinsic pontine glioma line)
Method in brief: as §1

DIPGX9 = tested on: DIPGX9 (diffuse intrinsic pontine glioma line)
Method in brief: as §1

HGGX39 = tested on: HGGX39 (paediatric high-grade glioma line)
Method in brief: as §1

HGGX6 = tested on: HGGX6 (H3.3 G34R paediatric high-grade glioma line)
Method in brief: as §1

HNSC = tested on: HNSC
Method in brief: as §1

SUDIPGIV = tested on: SUDIPGIV (diffuse intrinsic pontine glioma line)
Method in brief: as §1

SUDIPGVI = tested on: SUDIPGVI (diffuse intrinsic pontine glioma line)
Method in brief: as §1

SUDIPGXIII = tested on: SUDIPGXIII (diffuse intrinsic pontine glioma line)
Method in brief: as §1

Cc1cccc(N(C)C(=S)Oc2ccc3ccccc3c2)c1
growth inhibition (DIPGX29): -3.14% | growth inhibition (DIPGX37): -1.11% | growth inhibition (DIPGX7): -2.16% | growth inhibition (DIPGX9): -2.01% | growth inhibition (HGGX39): -1.4% | growth inhibition (HGGX6): -3.78% | growth inhibition (HNSC): -3.49% | growth inhibition (SUDIPGIV): -3.02% | growth inhibition (SUDIPGVI): -3.26% | growth inhibition (SUDIPGXIII): 0.248%

CC(C)(C)NCC(O)c1ccc(O)c(CO)c1 (stereo not given)
growth inhibition (DIPGX29): -2.88% | growth inhibition (DIPGX37): -1.32% | growth inhibition (DIPGX7): -0.0436% | growth inhibition (DIPGX9): -1.85% | growth inhibition (HGGX39): -1.15% | growth inhibition (HGGX6): 1.2% | growth inhibition (HNSC): -1.34% | growth inhibition (SUDIPGIV): 1.26% | growth inhibition (SUDIPGVI): -4.26% | growth inhibition (SUDIPGXIII): 1.25%

Clc1ccc(C(Cn2ccnc2)OCc2csc3c(Cl)cccc23)c(Cl)c1 (stereo not given)
growth inhibition (DIPGX29): 2.06% | growth inhibition (DIPGX37): 3.55% | growth inhibition (DIPGX7): 1.45% | growth inhibition (DIPGX9): 1.99% | growth inhibition (HGGX39): 8.8% | growth inhibition (HGGX6): 6.02% | growth inhibition (HNSC): 10.7% | growth inhibition (SUDIPGIV): 13.8% | growth inhibition (SUDIPGVI): 1.94% | growth inhibition (SUDIPGXIII): 5.27%

Cc1cc(NC(=O)C2=C(O)c3ccccc3S(=O)(=O)N2C)no1
growth inhibition (DIPGX29): -3.22% | growth inhibition (DIPGX37): -1.66% | growth inhibition (DIPGX7): -1.69% | growth inhibition (DIPGX9): -3.17% | growth inhibition (HGGX39): -4.59% | growth inhibition (HGGX6): -4.04% | growth inhibition (HNSC): 7.58% | growth inhibition (SUDIPGIV): -5.37% | growth inhibition (SUDIPGVI): -10.5% | growth inhibition (SUDIPGXIII): -0.431%

NCCCC[C@H](N[C@@H](CCc1ccccc1)C(=O)O)C(=O)N1CCC[C@H]1C(=O)O
growth inhibition (DIPGX29): -0.869% | growth inhibition (DIPGX37): -1.25% | growth inhibition (DIPGX7): -0.813% | growth inhibition (DIPGX9): -0.846% | growth inhibition (HGGX39): -1.12% | growth inhibition (HGGX6): 1.27% | growth inhibition (HNSC): -1.56% | growth inhibition (SUDIPGIV): -0.401% | growth inhibition (SUDIPGVI): -1.38% | growth inhibition (SUDIPGXIII): -4.08%

COc1c(C)c2c(c(O)c1C/C=C(\C)CCC(=O)OCCN1CCOCC1)C(=O)OC2
growth inhibition (DIPGX29): 17.5% | growth inhibition (DIPGX37): 14.5% | growth inhibition (DIPGX7): 10.6% | growth inhibition (DIPGX9): 15.1% | growth inhibition (HGGX39): 17.2% | growth inhibition (HGGX6): 15.1% | growth inhibition (HNSC): 65.5% | growth inhibition (SUDIPGIV): 8.44% | growth inhibition (SUDIPGVI): 8.42% | growth inhibition (SUDIPGXIII): 7.66%

Nc1ccn([C@H]2CC[C@@H](CO)O2)c(=O)n1
growth inhibition (DIPGX29): 1.28% | growth inhibition (DIPGX37): 0.314% | growth inhibition (DIPGX7): 0.245% | growth inhibition (DIPGX9): 2.8% | growth inhibition (HGGX39): 6.49% | growth inhibition (HGGX6): 1.48% | growth inhibition (HNSC): 17.8% | growth inhibition (SUDIPGIV): 15.2% | growth inhibition (SUDIPGVI): 0.499% | growth inhibition (SUDIPGXIII): 1.84%

CC(C)(C)c1ccc(C(O)CCCN2CCC(C(O)(c3ccccc3)c3ccccc3)CC2)cc1 (stereo not given)
growth inhibition (DIPGX29): -0.594% | growth inhibition (DIPGX37): -0.074% | growth inhibition (DIPGX7): 0.488% | growth inhibition (DIPGX9): 0.591% | growth inhibition (HGGX39): 2.84% | growth inhibition (HGGX6): 1.58% | growth inhibition (HNSC): 0.144% | growth inhibition (SUDIPGIV): -0.418% | growth inhibition (SUDIPGVI): -2.2% | growth inhibition (SUDIPGXIII): -0.826%

CC1(C)S[C@@H]2[C@H](NC(=O)[C@H](NC(=O)N3CCN(S(C)(=O)=O)C3=O)c3ccccc3)C(=O)N2[C@H]1C(=O)O
growth inhibition (DIPGX29): -1.26% | growth inhibition (DIPGX37): 0.368% | growth inhibition (DIPGX7): -0.979% | growth inhibition (DIPGX9): -1.9% | growth inhibition (HGGX39): -0.656% | growth inhibition (HGGX6): -0.1% | growth inhibition (HNSC): -2.17% | growth inhibition (SUDIPGIV): 0.286% | growth inhibition (SUDIPGVI): -2.19% | growth inhibition (SUDIPGXIII): 2.64%

NC(=O)N1c2ccccc2CC(=O)c2ccccc21
growth inhibition (DIPGX29): -3.02% | growth inhibition (DIPGX37): -1.81% | growth inhibition (DIPGX7): -2.16% | growth inhibition (DIPGX9): -3.17% | growth inhibition (HGGX39): -2.13% | growth inhibition (HGGX6): -4.21% | growth inhibition (HNSC): -3.92% | growth inhibition (SUDIPGIV): -3.93% | growth inhibition (SUDIPGVI): -1.28% | growth inhibition (SUDIPGXIII): -0.579%

C[N+]1(C)[C@@H]2C[C@@H](OC(=O)C(O)(c3cccs3)c3cccs3)C[C@H]1[C@@H]1O[C@@H]12
growth inhibition (DIPGX29): -2.02% | growth inhibition (DIPGX37): -0.731% | growth inhibition (DIPGX7): -2.26% | growth inhibition (DIPGX9): -2.3% | growth inhibition (HGGX39): -2.1% | growth inhibition (HGGX6): -0.274% | growth inhibition (HNSC): -3.15% | growth inhibition (SUDIPGIV): -1.02% | growth inhibition (SUDIPGVI): -2.31% | growth inhibition (SUDIPGXIII): 0.889%

Nc1nc(NC2CC2)c2ncn([C@H]3C=C[C@@H](CO)C3)c2n1
growth inhibition (DIPGX29): 1.7% | growth inhibition (DIPGX37): 3.27% | growth inhibition (DIPGX7): 1.17% | growth inhibition (DIPGX9): 1.56% | growth inhibition (HGGX39): 3.46% | growth inhibition (HGGX6): 3.46% | growth inhibition (HNSC): 0.755% | growth inhibition (SUDIPGIV): 2.42% | growth inhibition (SUDIPGVI): 3.29% | growth inhibition (SUDIPGXIII): 0.173%

OCC(O)CN1CCN(c2ccccc2)CC1 (stereo not given)
growth inhibition (DIPGX29): -2.77% | growth inhibition (DIPGX37): -0.131% | growth inhibition (DIPGX7): -2.09% | growth inhibition (DIPGX9): -1.86% | growth inhibition (HGGX39): -1.17% | growth inhibition (HGGX6): -1.7% | growth inhibition (HNSC): -3.11% | growth inhibition (SUDIPGIV): -1.45% | growth inhibition (SUDIPGVI): -3.65% | growth inhibition (SUDIPGXIII): -0.744%

CCOc1nc2cccc(C(=O)OCc3oc(=O)oc3C)c2n1Cc1ccc(-c2ccccc2-c2noc(=O)[nH]2)cc1
growth inhibition (DIPGX29): 0.179% | growth inhibition (DIPGX37): -1.86% | growth inhibition (DIPGX7): 1.02% | growth inhibition (DIPGX9): 0.141% | growth inhibition (HGGX39): 0.998% | growth inhibition (HGGX6): -2.04% | growth inhibition (HNSC): 16.6% | growth inhibition (SUDIPGIV): -1.36% | growth inhibition (SUDIPGVI): -4.87% | growth inhibition (SUDIPGXIII): -1.75%

CCOC(=O)[C@H](CCc1ccccc1)N[C@@H](C)C(=O)N1C(=O)N(C)C[C@H]1C(=O)O
growth inhibition (DIPGX29): -1.26% | growth inhibition (DIPGX37): 0.599% | growth inhibition (DIPGX7): -0.344% | growth inhibition (DIPGX9): -0.304% | growth inhibition (HGGX39): -1.03% | growth inhibition (HGGX6): -1.84% | growth inhibition (HNSC): 1.56% | growth inhibition (SUDIPGIV): -1.04% | growth inhibition (SUDIPGVI): -1.53% | growth inhibition (SUDIPGXIII): 1.71%

O=C(CCNNC(=O)c1ccncc1)NCc1ccccc1
growth inhibition (DIPGX29): -2.81% | growth inhibition (DIPGX37): 1.16% | growth inhibition (DIPGX7): -0.869% | growth inhibition (DIPGX9): -2.76% | growth inhibition (HGGX39): -1.32% | growth inhibition (HGGX6): -1.96% | growth inhibition (HNSC): 2.79% | growth inhibition (SUDIPGIV): -2.06% | growth inhibition (SUDIPGVI): -1.86% | growth inhibition (SUDIPGXIII): 0.338%

CC(O)(P(=O)(O)O)P(=O)(O)O
growth inhibition (DIPGX29): -0.191% | growth inhibition (DIPGX37): 1.06% | growth inhibition (DIPGX7): -0.11% | growth inhibition (DIPGX9): -0.168% | growth inhibition (HGGX39): -1.7% | growth inhibition (HGGX6): 1.43% | growth inhibition (HNSC): -0.64% | growth inhibition (SUDIPGIV): -0.506% | growth inhibition (SUDIPGVI): 1.73% | growth inhibition (SUDIPGXIII): 0.673%

COc1ccccc1N1CCN(CCCNc2cc(=O)n(C)c(=O)n2C)CC1
growth inhibition (DIPGX29): -0.448% | growth inhibition (DIPGX37): 2.3% | growth inhibition (DIPGX7): -0.071% | growth inhibition (DIPGX9): 0.0185% | growth inhibition (HGGX39): 0.367% | growth inhibition (HGGX6): 0.543% | growth inhibition (HNSC): 0.25% | growth inhibition (SUDIPGIV): -1.07% | growth inhibition (SUDIPGVI): -1.77% | growth inhibition (SUDIPGXIII): 1.17%

COc1cc(NS(=O)(=O)c2ccc(N)cc2)nc(OC)n1
growth inhibition (DIPGX29): 1.59% | growth inhibition (DIPGX37): 1.08% | growth inhibition (DIPGX7): 2.92% | growth inhibition (DIPGX9): 1.55% | growth inhibition (HGGX39): 1.71% | growth inhibition (HGGX6): 2.67% | growth inhibition (HNSC): 1.56% | growth inhibition (SUDIPGIV): 0.337% | growth inhibition (SUDIPGVI): 2.95% | growth inhibition (SUDIPGXIII): -1.53%

N[C@@H]1CONC1=O
growth inhibition (DIPGX29): 1.31% | growth inhibition (DIPGX37): -0.333% | growth inhibition (DIPGX7): 0.738% | growth inhibition (DIPGX9): 1.4% | growth inhibition (HGGX39): 0.732% | growth inhibition (HGGX6): 0.485% | growth inhibition (HNSC): -0.391% | growth inhibition (SUDIPGIV): -1.17% | growth inhibition (SUDIPGVI): 1.19% | growth inhibition (SUDIPGXIII): 1.03%

Cc1cc(C#N)cc(C)c1Oc1nc(Nc2ccc(C#N)cc2)nc(N)c1Br
growth inhibition (DIPGX29): 3.55% | growth inhibition (DIPGX37): -3.38% | growth inhibition (DIPGX7): 9.93% | growth inhibition (DIPGX9): -0.625% | growth inhibition (HGGX39): 6.72% | growth inhibition (HGGX6): 6.05% | growth inhibition (HNSC): 35.3% | growth inhibition (SUDIPGIV): 1.55% | growth inhibition (SUDIPGVI): 15.5% | growth inhibition (SUDIPGXIII): 27.6%
